PubChem BioAssay (NCI)
This is part of a sample that, as a whole, favours compounds with a hit. Of some 83,000 tested, about 20% had one in any assay.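 96-well plates, one dose, 48 hours. Percent growth reported; active if below 10.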 Calls of active or inactive are those of the source.

Key:
Assay in all cases: NCI-60 one-dose screen, 48 h (100 = growth as untreated, 0 = no growth, -100 = all killed)
Details in all cases: 10 µM unless noted
BT-549 breast = test system: BT-549 breast
MDA-MB-435 melanoma = test system: MDA-MB-435 melanoma
SW-620 colon = test system: SW-620 colon
MCF7 breast = test system: MCF7 breast
HCT-116 colon = test system: HCT-116 colon
HCC-2998 colon = test system: HCC-2998 colon
KM12 colon = test system: KM12 colon

Measured: growth

COc1cc(C(=O)Nc2cc(O)c(C/C=C(\C)CCC=C(C)C)c(O)c2)cc2c1O[C@]1(C)CC[C@@H](O)C(C)(C)[C@H]1C2
inactive: BT-549 breast 18.4% | MDA-MB-435 melanoma 17.1% | MCF7 breast 10.2% | HCT-116 colon 13.2% | HCC-2998 colon 23.2% | KM12 colon 13.3%
active: SW-620 colon 4.02%

Nc1ccc(C2=NN(C(=O)c3cc(-c4ccc(Cl)cc4)nc4ccccc34)C(c3ccc(Cl)cc3)C2)cc1 (configuration not stated)
inactive: BT-549 breast 52.3% | SW-620 colon 29.6% | MCF7 breast 14.8% | HCT-116 colon 23% | HCC-2998 colon 62.9% | KM12 colon 27.5%
active: MDA-MB-435 melanoma -23.1%

OCCNc1nc(NCCO)nc(Nc2ccc(C3=NN(c4cc(Cl)cc(Cl)c4)C(c4ccccc4)C3)cc2)n1 (configuration not stated)
inactive: BT-549 breast 59.4% | MDA-MB-435 melanoma 49.5% | SW-620 colon 60% | MCF7 breast 16.3% | HCT-116 colon 33.8% | HCC-2998 colon 52.8% | KM12 colon 27.9%

COc1ccc(N(C)c2nc(Cl)nc3ccn(C)c23)cc1
active: BT-549 breast -4.36% | MDA-MB-435 melanoma -26.4% | HCT-116 colon -7.01% | KM12 colon 5.77%
inactive: SW-620 colon 21.9% | MCF7 breast 13.6% | HCC-2998 colon 15.8%

O=C1NC(c2ccc(F)cc2)N=C2C(c3ccccc3)=NOC12 (configuration not stated)
inactive: BT-549 breast 106% | MDA-MB-435 melanoma 106% | SW-620 colon 106% | MCF7 breast 101% | HCT-116 colon 103% | HCC-2998 colon 101% | KM12 colon 98.8%

Cc1ccc(C2=N[C@H]3CCC[C@@H]3N(c3ccccc3)C(C(Cl)Cl)=N2)cc1
inactive: BT-549 breast 106% | MDA-MB-435 melanoma 103% | SW-620 colon 107% | MCF7 breast 87% | HCT-116 colon 97.7% | HCC-2998 colon 110% | KM12 colon 100%

CCOC(=O)c1sc(/N=C2\NC(=O)/C(=C/c3ccc(N4CCN(C)CC4)cc3)S2)nc1C
inactive: BT-549 breast 95% | MDA-MB-435 melanoma 106% | SW-620 colon 120% | MCF7 breast 84% | HCT-116 colon 103% | HCC-2998 colon 94.7% | KM12 colon 95.4%

Nc1cc(N)c(S(=O)(=O)O)cc1N=Nc1cc([N+](=O)[O-])ccc1O
inactive: BT-549 breast 105% | MDA-MB-435 melanoma 112% | SW-620 colon 108% | MCF7 breast 94.7% | HCT-116 colon 94% | HCC-2998 colon 109% | KM12 colon 106%

COc1ccc(Nc2cc(NC(=O)CNc3cc(OC)c(Cl)c(OC)c3Cl)ncn2)cc1
inactive: BT-549 breast 83.2% | MDA-MB-435 melanoma 74% | SW-620 colon 96.3% | MCF7 breast 71.7% | HCT-116 colon 69.9% | HCC-2998 colon 95.5% | KM12 colon 81.5%

CN(C)CCCn1c2c(c3cc(-c4ccco4)ccc3c1=O)C(=O)c1ccccc1-2
active: MCF7 breast -21.6%
inactive: BT-549 breast 83.9% | MDA-MB-435 melanoma 66.6% | SW-620 colon 30.2% | HCT-116 colon 26.6% | HCC-2998 colon 71.7% | KM12 colon 44.4%

COc1cccc(NC(=O)Nc2ccc(Nc3ncnc4[nH]c(C)c(C)c34)cc2)c1
inactive: BT-549 breast 97.7% | MDA-MB-435 melanoma 102% | SW-620 colon 110% | MCF7 breast 91.1% | HCT-116 colon 116% | HCC-2998 colon 115% | KM12 colon 70.6%

C=C1C(=O)O[C@H]2[C@H]1CC/C(COC(=O)c1cc3ccccc3o1)=C\CC[C@@]1(C)O[C@@H]21
inactive: HCC-2998 colon 61.6% | KM12 colon 26.7%
active: BT-549 breast -32.5% | MDA-MB-435 melanoma -35.1% | SW-620 colon -58.2% | MCF7 breast -31.8% | HCT-116 colon -84.1%

COc1cc(-c2csc(NC(=O)Nc3ccc(Cl)cc3)n2)cc(OC)c1OC
inactive: BT-549 breast 31.9% | MDA-MB-435 melanoma 18.1% | SW-620 colon 42.1% | HCT-116 colon 17.8% | HCC-2998 colon 38.9% | KM12 colon 13.4%
active: MCF7 breast 8.71%

Cc1nc2sc(C(=O)Nc3ccccc3Cl)c(N)c2cc1C(C)O (configuration not stated)
active: MDA-MB-435 melanoma 5.06%
inactive: BT-549 breast 78.8% | SW-620 colon 57.6% | MCF7 breast 48.6% | HCT-116 colon 67.8% | HCC-2998 colon 84.5% | KM12 colon 56.1%

COc1ccc(C(=O)c2cc(F)c(F)c(OC)c2F)cc1OC(=O)CCl
inactive: BT-549 breast 36.3% | SW-620 colon 20.6% | MCF7 breast 19.2% | HCT-116 colon 20.5% | HCC-2998 colon 79.5% | KM12 colon 31.1%
active: MDA-MB-435 melanoma -27.7%

COc1ccc(-c2cc(-c3nnc(SCC(=O)Nc4ccc(C(C)=O)cc4)o3)c3ccccc3n2)cc1
active: SW-620 colon 5.51% | MCF7 breast -15.7% | HCT-116 colon -26.9%
inactive: BT-549 breast 14.8% | MDA-MB-435 melanoma 11.5% | HCC-2998 colon 96.5% | KM12 colon 39.2%

Cc1cnc(SCc2ccc(Cl)cc2Cl)nc1Nc1ccc(Cl)c(Cl)c1
inactive: BT-549 breast 101% | MDA-MB-435 melanoma 104% | SW-620 colon 102% | MCF7 breast 85.4% | HCT-116 colon 77.3% | HCC-2998 colon 103% | KM12 colon 89.4%

CC(C)NS(=O)(=O)c1cccc(-c2ccc3c4c(n(CCCN(C)C)c(=O)c3c2)-c2ccccc2C4=O)c1
inactive: BT-549 breast 95.6% | MDA-MB-435 melanoma 92.9% | SW-620 colon 57.4% | MCF7 breast 38.8% | HCC-2998 colon 96.8% | KM12 colon 93.9%
active: HCT-116 colon -66%

CC1(C)[C@@H](O)CC[C@]2(C)[C@H]3CC[C@@H]4[C@H]5[C@H](c6cn(-c7ccccc7)nn6)CC[C@]5(CO)CC[C@@]4(C)[C@]3(C)CC[C@@H]12
inactive: BT-549 breast 80% | MDA-MB-435 melanoma 93.9% | SW-620 colon 94.3% | MCF7 breast 52.8% | HCT-116 colon 94.4% | HCC-2998 colon 110% | KM12 colon 88%

CC1=C(CCCOC(=O)NCCCl)C2=C(C)C3(CC3)[C@@](C)(O)C(=O)C2=C1
inactive: BT-549 breast 17.5% | MDA-MB-435 melanoma 84.8% | SW-620 colon 80.3% | MCF7 breast 29.8% | HCT-116 colon 28.2% | HCC-2998 colon 28.8% | KM12 colon 79.2%

Nc1ccc(C(=O)Nc2cccc(C(=O)Nc3ccc4c(O)c(N=Nc5ccc(N=Nc6ccc(S(=O)(=O)O)cc6)cc5)c(S(=O)(=O)O)cc4c3)c2)cc1
inactive: BT-549 breast 111% | MDA-MB-435 melanoma 106% | SW-620 colon 105% | MCF7 breast 94.8% | HCT-116 colon 91.8% | HCC-2998 colon 98% | KM12 colon 104%

O=C(/C(=C\c1c(-c2ccccc2)[nH]c2ccccc12)S(=O)(=O)c1ccccc1)c1ccccc1
inactive: BT-549 breast 47.7% | MDA-MB-435 melanoma 17.2% | SW-620 colon 53% | MCF7 breast 40.7% | HCC-2998 colon 73.1%

COCCOCCOCc1n(Cc2ccc3ccccc3c2)c2ccccc2[n+]1Cc1ccc2ccccc2c1
active: BT-549 breast 1.44% | MDA-MB-435 melanoma 7.86% | MCF7 breast 7.6%
inactive: SW-620 colon 18.9% | HCC-2998 colon 17.8%

COc1ccc(OCC(=O)OC(C)C)cc1
inactive: BT-549 breast 109% | MDA-MB-435 melanoma 101% | SW-620 colon 94.4% | MCF7 breast 93.8% | HCT-116 colon 114% | HCC-2998 colon 103% | KM12 colon 93.8%

COc1cc(C2CC(c3ccc(Nc4nc(NCCO)nc(NCCO)n4)cc3)=NN2c2cc(Cl)cc(Cl)c2)cc(OC)c1OC (configuration not stated)
active: BT-549 breast -27.2% | MDA-MB-435 melanoma -15.9% | SW-620 colon -4.18% | MCF7 breast -60.9% | HCT-116 colon 9.76% | KM12 colon -25.6%
inactive: HCC-2998 colon 24.4%

CO[C@@]12C=C[C@@]34CCC(=O)N3c3ccccc3[C@@H](O1)C4C2
inactive: BT-549 breast 105% | MDA-MB-435 melanoma 104% | SW-620 colon 101% | MCF7 breast 97.9% | HCT-116 colon 102% | HCC-2998 colon 106% | KM12 colon 105%

CN(CCC#N)C(=O)Nc1ccccc1
inactive: BT-549 breast 102% | MDA-MB-435 melanoma 107% | SW-620 colon 103% | MCF7 breast 100% | HCT-116 colon 109% | HCC-2998 colon 108% | KM12 colon 104%

COc1ccc(-c2nc(C#N)c(NCC(c3ccc(Cl)cc3)N3CCCCC3)o2)cc1 (configuration not stated)
inactive: BT-549 breast 106% | MDA-MB-435 melanoma 77.1% | SW-620 colon 97.5% | MCF7 breast 80.6% | HCT-116 colon 80.5% | HCC-2998 colon 107% | KM12 colon 84.9%

COc1ccc2c(c1)Oc1nc(N)c(C#N)c(N)c1C2Sc1ccc(SC)cc1 (configuration not stated)
inactive: BT-549 breast 38.9% | MDA-MB-435 melanoma 24.2% | HCT-116 colon 10.2% | HCC-2998 colon 58.9% | KM12 colon 53.3%
active: SW-620 colon -8.99% | MCF7 breast -20.7%

O=c1c2ccccc2n(CC(O)CN2CCCC2)c2c(Br)cccc12 (configuration not stated)
inactive: BT-549 breast 92.2% | MDA-MB-435 melanoma 86.8% | SW-620 colon 94.9% | MCF7 breast 92.9% | HCT-116 colon 90.4% | KM12 colon 94%

O=C(CN1N=C(c2ccc(F)cc2)CCC1=O)Nc1nccs1
inactive: BT-549 breast 101% | MDA-MB-435 melanoma 102% | SW-620 colon 91.6% | MCF7 breast 93.8% | HCC-2998 colon 97.6% | KM12 colon 107%

N#Cc1c(-c2ccc(F)cc2)nc(N/N=C/c2c[nH]c3ccccc23)nc1N1CCOCC1
active: SW-620 colon 7.62%
inactive: BT-549 breast 75.5% | MDA-MB-435 melanoma 77.2% | MCF7 breast 51.5% | HCT-116 colon 44.3% | HCC-2998 colon 59% | KM12 colon 40%

C=C(C)[C@@H]1CC[C@]2(C(=O)OCCOCCOCC[P+](c3ccccc3)(c3ccccc3)c3ccccc3)CC[C@]3(C)[C@H](CC[C@@H]4[C@@]5(C)CC[C@H](OC(C)=O)C(C)(C)[C@@H]5CC[C@]43C)[C@@H]12
active: BT-549 breast -89.8% | MDA-MB-435 melanoma -91.3% | SW-620 colon -77.9% | MCF7 breast -76% | HCT-116 colon -92.2% | HCC-2998 colon -88.4% | KM12 colon -89.8%

COc1cc2c(cc1OC)C(Sc1ccc(Cl)cc1)c1c(nc(N)c(C#N)c1N)O2 (configuration not stated)
active: BT-549 breast 1.72% | MDA-MB-435 melanoma -43.8% | SW-620 colon -63.1% | MCF7 breast -52.2% | HCT-116 colon -70.6% | HCC-2998 colon -48.1% | KM12 colon -27.8%
